Test results taken from PubChem BioAssay (EPA / NIEHS).
More than one record can exist for a structure, and the calls need not agree. Calls of active or inactive are those of the source. The calls were made as follows: active = hit-call score of the fitted dose curve at least 0.9, where 1 is the maximum; inactive = score below 0.9.

experiment: BSK_4H_Eotaxin3: BioMAP Diversity Plus: 4H Assay for Eotaxin 3 Biomarker Activity (AID 2283000); conditions: primary human endothelial cells (HUVEC); actives raise or lower the signal;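 as to outcome: CCL26 protein level quantified by ELISA in parallel with SRB cytotoxicity check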
How it was run: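 Eotaxin-3 (CCL26) levels were measured by ELISA in HUVEC primary cultures 24 h post-dosing. Gain or loss of signal was fitted in both directions, with DMSO serving as baseline and negative control.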

| SMILES | AC50 | outcome |
| --- | --- | --- |
| CCCCC(CC)COCC1CO1 (configuration not stated) | 3.97 µM (active) | inactive |
| c1ccc2c(c1)ccc1ncccc12 | 20 µM (active) | – |
| CC(C)C(=O)C(C)C | – | inactive |
| CCCCCCCCCCCCCCCC[N+](C)(C)CC | 2.24 µM (active) | – |
| O=Nc1ccc(O)cc1 | – | inactive |
| COCc1c(C(C)C)nc(C(C)C)c(/C=C/[C@@H](O)C[C@@H](O)CC(=O)O)c1-c1ccc(F)cc1 | 0.0266 µM (active) | – |
